Measurements published in PubChem BioAssay (Tox21).
Records with an inconclusive call do not appear. Active and inactive are the calls of the source. Unless noted, the call rests on the fitted dose curve; in most records, active means well fitted curve in the direction sought with a large enough effect in the repeat runs; inconclusive means weak or mixed curves; inactive means no such curve, though single readings can be large; an effect the other way counts as inactive or inconclusive.

Tests used:
[1] = qHTS assay for small molecule agonists of the p53 signaling pathway (AID 651631; calls by dose curve; further: nearly all actives have a fitted effect of over 15% in size)
How it was run: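 HCT-116 cells carrying a stable p53 response element–beta-lactamase reporter were plated, rested 5 h at 37 °C, then exposed to compound in DMSO for 16 h at 37 °C; reporter activity was read as FRET substrate fluorescence after 2 h at room temperature.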

[2] = qHTS assay for small molecules that induce genotoxicity in human embryonic kidney cells expressing luciferase-tagged ATAD5 (AID 651632); further: nearly all actives have a fitted effect of over 15% in size
How it was run: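 HEK293T cells carrying a luciferase reporter tagged to ATAD5 were exposed to compound or DMSO vehicle for 16 hr at 37C, 5% CO2. Amplite was added, and after 30 min at room temperature luciferase activity was read as a marker of ATAD5 induction.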

[3] = qHTS assay for small molecule agonists of the p53 signaling pathway - cell viability (AID 651633; calls by dose curve; further: nearly all actives have a fitted effect of over 30% in size)
How it was run: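 p53RE-bla cells, seeded at 4,000 per well and rested 5 h at 37 C/5% CO2, received compounds in DMSO for 16 h at 37 C. CellTiter-Glo was then added, and luminescence was read after 30 min at room temperature to gauge cytotoxicity.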

[4] = qHTS assay for small molecules that induce genotoxicity in human embryonic kidney cells expressing luciferase-tagged ATAD5 - cell viability (AID 651634; calls by dose curve; further: nearly all actives have a fitted effect of over 25% in size)
How it was run: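 HEK293T cells expressing luciferase-tagged ATAD5 were exposed to compound or DMSO for 15.5 hr at 37C, 5% CO2. Viability was then read as live-cell protease activity by CellTiter-Fluor fluorescence after 30 min at 37C.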

[5] = qHTS assay for small molecule disruptors of the mitochondrial membrane potential - cell viability (AID 720634; calls by dose curve;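 further: human HepG2 liver cancer cells; nearly all actives have a fitted effect of over 20% in size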)
How it was run: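 HepG2 cells seeded overnight at 37 C, then exposed to compound or DMSO for 1 hr at 37 C, 5% CO2. m-MPI dye added, then CellTiter-Glo for 30 min at room temperature; viability read as ATP luminescence.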

[6] = qHTS assay for small molecule disruptors of the mitochondrial membrane potential (AID 720635)
How it was run: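 HepG2 cells (2,000/well) attached overnight at 37C, then took compound for 1 hr at 37C, 5% CO2. Mito-MPS dye was added for 30 min; fluorescence was read at 490/535 nm (monomers) and 540/590 nm (aggregates).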

[7] = qHTS assay to test for compound auto fluorescence at 590 nm (red) in HepG2 cells (AID 720674)
How it was run: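 Compound auto-fluorescence is scored relative to Rose Bengal sodium, measured at 540/590 nm in live HepG2 cultures after 1 hr compound contact (37 C, 5% CO2).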

[8] = qHTS assay to test for compound auto fluorescence at 535 nm (green) in HepG2 cells (AID 720675)
[9] = qHTS assay to test for compound auto fluorescence at 460 nm (blue) in HEK293 cells (AID 720678)
How it was run: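 Measured: blue fluorescence (Ex 405/Em 460 nm) of compound-treated HEK293 cells, incubated overnight at 37C with 5% CO2 and scaled to triamterene equivalents.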

[10] = qHTS assay to test for compound auto fluorescence at 590 nm (red) in HEK293 cells (AID 720679)
How it was run: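 Using HEK293 cells at 2,000 per well, the screen added 23 nL of each compound after cell attachment and incubated overnight (37C, 5% CO2). The plate reader then captured red-label fluorescence, Ex/Em 540/590nm.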

[11] = qHTS assay to test for compound auto fluorescence at 535 nm (green) in HEK293 cells (AID 720680)
[12] = qHTS assay to test for compound auto fluorescence at 460 nm (blue) in HEK293 cell free culture (AID 720681)
How it was run: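 Test compounds were pinned into cell-free culture medium (DMEM with 10% FBS) and fluorescence was read directly at Ex/Em 405/460 nm. Signals were expressed as fluorescence equivalents of triamterene, with DMSO vehicle as control.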

[13] = qHTS assay to test for compound auto fluorescence at 535 nm (green) in HEK293 cell free culture (AID 720682)
How it was run: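 Read-out: 485/535 nm fluorescence intensity, calibrated against fluorescein. Medium only (DMEM + 10% FBS, no cells); test compound or DMSO vehicle added by pintool before plate reading.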

[14] = qHTS assay to test for compound auto fluorescence at 590 nm (red) in HEK293 cell free culture (AID 720683)
How it was run: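 Tox21 10K library compounds were pinned into cell-free DMEM with 10% FBS and fluorescence was read at excitation 540 nm. Activity is expressed as Rose Bengal sodium equivalency.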

[15] = qHTS assay to test for compound auto fluorescence at 590 nm (red) in HepG2 cell free culture (AID 720684)
How it was run: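 Measured in medium alone (MEM containing 10% FBS) following pintool addition of compound; emission at 590 nm with 540 nm excitation, referenced to Rose Bengal sodium.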

[16] = qHTS assay to test for compound auto fluorescence at 460 nm (blue) in HepG2 cell free culture (AID 720685)
How it was run: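 Compound (23 nL) or DMSO pinned into cell-free MEM with 10% FBS; blue fluorescence read at 405/460 nm excitation/emission, expressed as auto-fluorescence equivalency to triamterene.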

[17] = qHTS assay to test for compound auto fluorescence at 535 nm (green) in HepG2 cell free culture (AID 720686)
[18] = qHTS assay to test for compound auto fluorescence at 460 nm (blue) in HepG2 cells (AID 720687)
How it was run: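 Cells (2,000/well in MEM with 10% FBS) attached overnight at 37 C, then were exposed to compound or DMSO for 1 hr at 37 C, 5% CO2. Fluorescence read at Ex/Em 405/460 nm, expressed as triamterene-equivalent signal.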

[19] = target: Glucocorticoid receptor (Homo sapiens) (UniProt P04150); assay: qHTS assay to identify small molecule agonists of the glucocorticoid receptor (GR) signaling pathway (AID 720691; active means well fitted activation curve with a large enough effect in the signal ratio in the repeat runs, not every such curve was filed as active; the % refers to the signal ratio); conditions: GR-bla HeLa, beta-lactamase reporter ratio, 18 h; activation: at 62.4 µM (top of the series)
Sequence of Glucocorticoid receptor (Homo sapiens) (P04150 whole entry, looked up): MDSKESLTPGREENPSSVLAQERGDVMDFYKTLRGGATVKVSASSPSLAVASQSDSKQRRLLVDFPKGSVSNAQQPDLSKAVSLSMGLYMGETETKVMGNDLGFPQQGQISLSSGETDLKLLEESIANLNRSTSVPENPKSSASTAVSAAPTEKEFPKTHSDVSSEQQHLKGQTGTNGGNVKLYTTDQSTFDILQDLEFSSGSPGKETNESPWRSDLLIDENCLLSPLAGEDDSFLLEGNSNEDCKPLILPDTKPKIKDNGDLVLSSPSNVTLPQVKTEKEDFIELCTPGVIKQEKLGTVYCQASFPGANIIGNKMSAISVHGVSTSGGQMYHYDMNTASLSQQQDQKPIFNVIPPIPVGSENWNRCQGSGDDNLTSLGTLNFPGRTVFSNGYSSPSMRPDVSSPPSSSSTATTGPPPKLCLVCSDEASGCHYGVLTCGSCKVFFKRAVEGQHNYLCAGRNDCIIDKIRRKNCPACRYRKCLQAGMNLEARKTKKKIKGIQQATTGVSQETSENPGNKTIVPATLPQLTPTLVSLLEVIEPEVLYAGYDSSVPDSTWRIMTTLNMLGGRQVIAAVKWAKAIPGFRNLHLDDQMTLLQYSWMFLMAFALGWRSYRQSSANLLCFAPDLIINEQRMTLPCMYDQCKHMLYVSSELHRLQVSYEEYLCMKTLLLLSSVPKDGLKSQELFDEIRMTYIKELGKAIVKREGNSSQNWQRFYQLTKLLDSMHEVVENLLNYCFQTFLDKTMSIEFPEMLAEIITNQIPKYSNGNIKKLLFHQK
How it was run: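 GR-bla HeLa cells (beta-lactamase reporter under glucocorticoid response element) were plated 4 h at 37 C/5% CO2, given compounds in DMSO, and incubated 18 h at 37 C. LiveBLAzer B/G FRET substrate was added for 2 h at room temperature, then fluorescence intensity read.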

[20] = target: Glucocorticoid receptor (Homo sapiens) (UniProt P04150); assay: qHTS assay to identify small molecule antagonists of the glucocorticoid receptor (GR) signaling pathway (AID 720692; active means well fitted inhibition curve with a large enough effect in the signal ratio in the repeat runs, not every such curve was filed as active; the % refers to the signal ratio)
How it was run: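 GR-bla HeLa cells (beta-lactamase reporter under glucocorticoid response element) were pre-plated 4 h at 37 C, treated with compounds plus 5 nM dexamethasone (final) for 18 h, then read by LiveBLAzer B/G FRET fluorescence after 2 h.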

Measured: Potency

O=C1C2CC3CC1CC(O)(C3)C2
inactive: [1] | [2] | [3] | [4] | [5] | [6] | [7] | [8] | [9] | [10] | [11] | [12] | [13] | [14] | [15] | [16] | [17] | [18] | [19] | [20]

OCCCNc1ccccc1
inactive: [1] | [2] | [3] | [4] | [5] | [6] | [7] | [8] | [9] | [10] | [11] | [12] | [13] | [14] | [15] | [16] | [17] | [18] | [19] | [20]

O=c1[nH]c(=O)n([C@H]2C[C@H](O)[C@@H](CO)O2)cc1/C=C/Br
inactive: [1] | [2] | [3] | [4] | [5] | [6] | [7] | [8] | [9] | [10] | [11] | [12] | [13] | [14] | [15] | [16] | [17] | [19] | [20]

O=C1c2ccccc2C(=O)C1c1ccc(F)cc1
inactive: [1] | [2] | [3] | [4] | [5] | [6] | [7] | [8] | [9] | [10] | [11] | [12] | [13] | [14] | [15] | [16] | [17] | [19] | [20]

CC(C)=CCC/C(C)=C/CC/C(C)=C/CC/C=C(\C)CC/C=C(\C)CCC=C(C)C
inactive: [1] | [2] | [3] | [4] | [5] | [6] | [7] | [8] | [9] | [10] | [11] | [12] | [13] | [14] | [15] | [16] | [17] | [18] | [19] | [20]

C=CCN1C(=O)C(CC(C)C)NC1=S (stereo not given)
inactive: [1] | [2] | [3] | [4] | [5] | [6] | [7] | [8] | [9] | [10] | [11] | [12] | [13] | [14] | [15] | [16] | [17] | [18] | [19] | [20]

CNCC(=O)N[C@@H](CCCN=C(N)N)C(=O)N[C@H](C(=O)N[C@@H](Cc1ccc(O)cc1)C(=O)N[C@H](C(=O)N[C@@H](Cc1cnc[nH]1)C(=O)N1CCC[C@H]1C(=O)N[C@@H](C)C(=O)O)C(C)C)C(C)C
inactive: [1] | [2] | [3] | [4] | [5] | [6] | [7] | [8] | [9] | [10] | [11] | [12] | [13] | [14] | [15] | [16] | [17] | [18] | [19] | [20]

CC(C)NCC1CCc2cc(CO)c([N+](=O)[O-])cc2N1 (stereo not given)
inactive: [1] | [2] | [3] | [4] | [5] | [6] | [7] | [8] | [9] | [10] | [11] | [12] | [13] | [14] | [15] | [16] | [17] | [19] | [20]

Nc1nc(/C(=C/CC(=O)O)C(=O)N[C@@H]2C(=O)N3C(C(=O)O)=CCS[C@H]23)cs1
inactive: [1] | [2] | [3] | [4] | [5] | [6] | [7] | [8] | [9] | [10] | [11] | [12] | [13] | [14] | [15] | [16] | [17] | [18] | [19] | [20]

CC/C=C\C/C=C\C/C=C\C/C=C\C/C=C\C/C=C\CCC(=O)O
inactive: [1] | [2] | [3] | [4] | [5] | [6] | [7] | [8] | [9] | [10] | [11] | [12] | [13] | [14] | [15] | [17] | [18] | [19]

FC(F)(F)COCC(F)(F)F
inactive: [1] | [2] | [3] | [4] | [5] | [6] | [7] | [8] | [9] | [10] | [11] | [12] | [13] | [14] | [15] | [16] | [17] | [18] | [19] | [20]

O=S(=O)(O)CC(S)CS (stereo not given)
inactive: [1] | [2] | [3] | [4] | [5] | [6] | [7] | [8] | [9] | [10] | [11] | [12] | [13] | [14] | [15] | [16] | [17] | [18] | [19] | [20]

CCOc1ccc(S(=O)(=O)O)c2cccnc12
inactive: [1] | [2] | [3] | [4] | [5] | [6] | [7] | [8] | [9] | [10] | [11] | [12] | [13] | [14] | [15] | [16] | [17] | [18] | [19] | [20]
